Epigenetic derep – regulators of epigenetic silencing causing reporter derepression in mouse cells; murine LDR cells, GFP reporter derepression, 30 h; Potency, µM (series often up to 53.9 µM), most hits filed as activators; actives 0.2% (n = 280,000); active means well fitted activation curve with a large enough effect; inconclusive means small, poorly fitted or top-dose-only effect; further: nearly all actives have a fitted effect of over 60% in size
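Murine LDR cells carrying a silenced, genomically integrated CMV-driven GFP reporter were exposed to compound for 30 hours at 37 C. After PBS washes, GFP-positive cells (20–120 um objects) were counted by laser-scanning microplate cytometry.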
Menin MLL FP FL – menin-MLL binding inhibition, fluorescein peptide. FP activity change, % at 61.4 µM. 290,000 tested, under 10 active. Fluorescence polarization, fluorescein-MLL peptide displacement from menin; active means well fitted curve in the direction sought with a large enough effect in the polarisation, not every such curve was filed as active; inconclusive means small, poorly fitted or top-dose-only effect, or effect the other way, or a change in a side signal; inactive means no such curve, though single readings can be large or run the other way; the % refers to the polarisation
ClpP mod – qHTS Assay for Activators of ClpP; Potency, µM (titrated, usually from 57.5 µM); ATP-dependent Clp protease proteolytic subunit (Bacillus subtilis (strain 168)), P80244; actives 1.9% (n = 340,000); AID 651965, 2013; purified B. subtilis ClpP, FRET peptide cleavage, 20 min; active means well fitted falling curve with a large enough effect; inconclusive means small, poorly fitted or top-dose-only effect; inactive means no such curve, though single readings can be large or run the other way; further: the source files actives as falling curves though it sought activators and does not explain the sign; nearly all actives have a fitted effect of over 65% in size
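FRET quenching reversal measured ClpP activation: 10 microg/mL B. subtilis ClpP at pH 8 with the FRET-FV decapeptide, read at 430 nm after 320 nm excitation. The 20-min minus 0-min signal was scaled between DMSO/no-enzyme wells and ADEP (5.8 microM final).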
PINK1 modulator – modulators of PINK1 expression | PINK1 immunofluorescence, high-content cytometry, 24 h | Potency, µM (doses to about 76.6 µM), usual class: activators | actives 0.2% (n = 410,000); active means well fitted activation curve with a large enough effect; inconclusive means small, poorly fitted or top-dose-only effect; cell line not stated here; further: nearly all actives have a fitted effect of over 65% in size
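PINK1 protein level read as immunofluorescence by microplate cytometer in a fixed, stained stable cell line after 24 h exposure to five compound concentrations, with CCCP as control.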
Menin-MLL TR inh – displaces Texas Red mutant MLL peptide from human menin | O00255 | Menin + Texas Red MLL mutant peptide, fluorescence polarization | Potency, µM (series often up to 61.6 µM), usual class: inhibitors | actives 0.23% (n = 270,000) | AID 1768; active means well fitted inhibition curve with a large enough effect in the polarisation, with a control signal flat, not every such curve was filed as active; inconclusive means small, poorly fitted or top-dose-only effect, or effect the other way, or a change in a side signal; inactive means no such curve, though single readings can be large or run the other way; the % refers to the polarisation
CXXC DNA block – blocks binding of human MLL CXXC domain to DNA; MLL-CXXC / FITC-HOXA9 DNA fluorescence polarization; Potency, µM (highest dose often 115 µM), most hits filed as inhibitors; actives 0.037% (n = 290,000); AID 2662; active means well fitted inhibition curve with a large enough effect in the polarisation, with a control signal flat, not every such curve was filed as active; inconclusive means small, poorly fitted or top-dose-only effect, or effect the other way, or a change in a side signal; inactive means no such curve, though single readings can be large or run the other way; the % refers to the polarisation
Target sequence (Q03164 whole entry, looked up, the tested form may be a part): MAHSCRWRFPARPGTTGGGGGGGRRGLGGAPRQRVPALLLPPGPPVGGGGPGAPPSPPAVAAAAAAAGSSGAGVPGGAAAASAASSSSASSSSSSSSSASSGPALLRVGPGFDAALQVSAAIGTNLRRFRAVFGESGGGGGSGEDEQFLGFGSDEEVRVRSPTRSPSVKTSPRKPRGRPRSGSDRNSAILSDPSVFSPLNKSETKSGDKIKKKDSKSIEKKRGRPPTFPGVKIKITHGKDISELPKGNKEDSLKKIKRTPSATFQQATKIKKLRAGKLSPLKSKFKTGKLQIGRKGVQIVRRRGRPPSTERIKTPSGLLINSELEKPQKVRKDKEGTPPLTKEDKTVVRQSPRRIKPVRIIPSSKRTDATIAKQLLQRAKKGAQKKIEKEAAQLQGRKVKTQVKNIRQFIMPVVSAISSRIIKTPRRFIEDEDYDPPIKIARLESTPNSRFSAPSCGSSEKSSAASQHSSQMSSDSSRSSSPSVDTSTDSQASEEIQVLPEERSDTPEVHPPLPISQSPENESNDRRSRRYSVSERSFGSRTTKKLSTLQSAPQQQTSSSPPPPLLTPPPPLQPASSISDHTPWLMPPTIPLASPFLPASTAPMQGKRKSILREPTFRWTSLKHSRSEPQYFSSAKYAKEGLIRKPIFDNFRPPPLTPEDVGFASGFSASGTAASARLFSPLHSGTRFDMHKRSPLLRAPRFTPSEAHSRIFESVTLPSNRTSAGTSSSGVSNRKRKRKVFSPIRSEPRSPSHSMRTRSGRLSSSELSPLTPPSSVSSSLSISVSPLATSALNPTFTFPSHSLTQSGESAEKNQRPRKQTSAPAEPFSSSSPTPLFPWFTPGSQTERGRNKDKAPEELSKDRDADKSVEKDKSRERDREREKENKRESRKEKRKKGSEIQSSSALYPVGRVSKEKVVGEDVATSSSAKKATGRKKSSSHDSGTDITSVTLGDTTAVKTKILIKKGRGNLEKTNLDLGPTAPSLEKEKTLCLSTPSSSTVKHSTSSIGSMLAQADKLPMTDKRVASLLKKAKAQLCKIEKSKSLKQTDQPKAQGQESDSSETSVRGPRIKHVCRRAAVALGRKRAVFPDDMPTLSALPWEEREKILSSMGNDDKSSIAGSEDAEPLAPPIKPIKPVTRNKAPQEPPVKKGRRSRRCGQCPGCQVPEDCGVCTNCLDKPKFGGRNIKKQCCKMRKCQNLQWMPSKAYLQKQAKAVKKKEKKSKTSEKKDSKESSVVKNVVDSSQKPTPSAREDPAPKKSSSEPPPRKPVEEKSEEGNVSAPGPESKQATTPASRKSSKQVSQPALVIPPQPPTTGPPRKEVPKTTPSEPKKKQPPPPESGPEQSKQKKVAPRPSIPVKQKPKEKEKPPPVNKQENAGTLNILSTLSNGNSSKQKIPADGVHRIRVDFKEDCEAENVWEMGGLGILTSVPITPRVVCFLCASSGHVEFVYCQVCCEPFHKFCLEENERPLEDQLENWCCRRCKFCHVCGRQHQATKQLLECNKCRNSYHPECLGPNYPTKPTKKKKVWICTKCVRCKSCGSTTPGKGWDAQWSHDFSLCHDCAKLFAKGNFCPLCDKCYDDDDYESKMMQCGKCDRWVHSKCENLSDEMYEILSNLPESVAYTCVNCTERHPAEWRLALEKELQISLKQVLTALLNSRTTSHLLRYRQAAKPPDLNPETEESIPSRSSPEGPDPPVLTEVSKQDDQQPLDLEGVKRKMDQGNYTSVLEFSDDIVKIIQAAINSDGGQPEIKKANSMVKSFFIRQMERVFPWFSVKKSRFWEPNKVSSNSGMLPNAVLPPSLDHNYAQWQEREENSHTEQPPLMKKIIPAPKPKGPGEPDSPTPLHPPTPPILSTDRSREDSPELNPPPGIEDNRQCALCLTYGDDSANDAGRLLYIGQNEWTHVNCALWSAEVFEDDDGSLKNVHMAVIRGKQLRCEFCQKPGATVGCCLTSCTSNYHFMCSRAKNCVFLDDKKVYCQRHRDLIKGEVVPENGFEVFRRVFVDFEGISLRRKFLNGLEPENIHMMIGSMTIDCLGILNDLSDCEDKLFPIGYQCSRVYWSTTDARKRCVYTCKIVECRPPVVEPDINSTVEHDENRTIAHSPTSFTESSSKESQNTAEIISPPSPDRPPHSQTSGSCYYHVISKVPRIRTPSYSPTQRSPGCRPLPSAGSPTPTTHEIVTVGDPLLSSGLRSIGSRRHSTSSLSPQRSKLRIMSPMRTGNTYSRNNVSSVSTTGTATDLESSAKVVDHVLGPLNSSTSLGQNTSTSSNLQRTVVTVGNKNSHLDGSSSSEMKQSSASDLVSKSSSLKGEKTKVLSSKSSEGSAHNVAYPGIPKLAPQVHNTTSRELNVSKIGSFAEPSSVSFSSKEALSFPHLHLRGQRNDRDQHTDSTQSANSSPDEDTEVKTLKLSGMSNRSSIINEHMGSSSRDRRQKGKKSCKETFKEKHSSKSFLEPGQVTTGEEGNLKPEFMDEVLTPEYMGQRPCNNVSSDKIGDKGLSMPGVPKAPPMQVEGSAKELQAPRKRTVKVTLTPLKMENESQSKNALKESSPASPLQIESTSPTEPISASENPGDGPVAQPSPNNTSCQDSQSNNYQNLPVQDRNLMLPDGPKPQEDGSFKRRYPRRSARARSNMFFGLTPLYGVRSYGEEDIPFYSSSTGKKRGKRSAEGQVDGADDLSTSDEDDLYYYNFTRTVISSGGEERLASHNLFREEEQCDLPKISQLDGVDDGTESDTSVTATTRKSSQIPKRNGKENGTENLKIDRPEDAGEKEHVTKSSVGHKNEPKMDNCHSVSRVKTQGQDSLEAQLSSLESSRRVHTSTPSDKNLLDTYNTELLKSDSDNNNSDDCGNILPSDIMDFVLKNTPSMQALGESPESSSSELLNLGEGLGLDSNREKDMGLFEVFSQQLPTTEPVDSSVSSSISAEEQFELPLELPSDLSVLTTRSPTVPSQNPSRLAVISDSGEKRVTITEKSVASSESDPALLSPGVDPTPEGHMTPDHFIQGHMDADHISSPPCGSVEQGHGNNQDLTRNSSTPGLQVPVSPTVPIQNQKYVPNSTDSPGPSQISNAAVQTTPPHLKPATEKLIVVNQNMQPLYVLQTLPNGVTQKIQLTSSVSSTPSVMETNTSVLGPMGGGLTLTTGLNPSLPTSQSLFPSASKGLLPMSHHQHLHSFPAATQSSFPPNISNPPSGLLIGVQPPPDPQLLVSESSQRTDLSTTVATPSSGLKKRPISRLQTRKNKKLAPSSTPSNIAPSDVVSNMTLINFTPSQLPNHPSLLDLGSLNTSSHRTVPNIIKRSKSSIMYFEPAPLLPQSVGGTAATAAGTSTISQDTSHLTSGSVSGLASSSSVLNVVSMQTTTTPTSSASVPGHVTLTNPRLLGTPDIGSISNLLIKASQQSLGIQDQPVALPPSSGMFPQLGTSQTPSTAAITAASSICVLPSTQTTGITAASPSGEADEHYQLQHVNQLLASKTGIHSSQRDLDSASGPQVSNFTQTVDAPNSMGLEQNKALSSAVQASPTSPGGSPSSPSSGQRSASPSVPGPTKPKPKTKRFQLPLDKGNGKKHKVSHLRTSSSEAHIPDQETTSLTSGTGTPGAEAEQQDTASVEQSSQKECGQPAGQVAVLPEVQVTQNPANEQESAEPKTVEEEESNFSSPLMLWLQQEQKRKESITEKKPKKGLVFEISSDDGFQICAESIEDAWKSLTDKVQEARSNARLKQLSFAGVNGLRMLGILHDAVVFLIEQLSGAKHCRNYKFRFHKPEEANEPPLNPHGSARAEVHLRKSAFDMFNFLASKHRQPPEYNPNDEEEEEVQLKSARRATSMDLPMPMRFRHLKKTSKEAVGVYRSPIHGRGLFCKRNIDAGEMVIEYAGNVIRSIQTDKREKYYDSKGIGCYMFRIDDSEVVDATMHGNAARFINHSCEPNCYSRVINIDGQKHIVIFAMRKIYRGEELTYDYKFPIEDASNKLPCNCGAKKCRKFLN
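Fluorescence polarization: 7 uM MLL-CXXC (stock) preincubated 5 min with compounds, then 50 nM fluorescein-HOX-A9 DNA (stock) added; 30 min ambient. Buffer 50 mM Tris-HCl pH 7.5, 50 mM NaCl, 1 mM DTT, 0.05% BSA.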
Hits are given with their value; – = inactive; ? = inconclusive; · = no result given. Most compounds without a hit are left out; they make up all but 1.9% or so of the library.

SMILES	Epigenetic derep	Menin MLL FP FL	ClpP mod	PINK1 modulator	Menin-MLL TR inh	CXXC DNA block
CCC1CN(CC(=O)NC(c2ccccn2)C(F)(F)F)Cc2cc(OC)ccc2O1 (configuration not stated)	·	·	·	–	·	·
COc1ccc(-c2ccc(OC)cc2)cc1	·	·	–	–	·	·
CCOc1ccc(-n2cc(-c3ccccc3)c3c(NC4CCCCC4)ncnc32)cc1	–	·	?	–	·	·
COC[C@@H]1CCCN1c1ccc2c(c1)O[C@H](COCc1ccccc1)CN([C@@H](C)c1ccccc1)S2(=O)=O	·	·	?	–	·	·
Cc1ccc(C(C)(C)C)cc1S(=O)(=O)NC(=O)c1ccccc1	–	–	·	–	–	–
CCOC(=O)C12CC1/C(=N\O)c1ccccc1O2 (configuration not stated)	–	·	·	·	·	·
Cc1cnc(-n2ncc(C(=O)N(CCO)C(C)C)c2-c2cccs2)nc1-c1ccc(F)cc1	·	·	·	–	·	·
O=[N+]([O-])c1ccc2[nH]ccc2c1	·	·	–	·	·	·
CC(C)(C)c1ccc(C(=O)CCCN2CCC(OC(c3ccccc3)c3ccccc3)CC2)cc1	·	–	·	·	–	–
Cc1cccc(Cc2c(C)nc3c(C(=O)NCc4ccco4)cnn3c2C)c1	–	–	31.6µM	–	?	–
CN(C)c1ccc(/C=C/c2ccnc3ccc(-c4ccccc4)cc23)cc1	·	·	–	–	·	·
CSc1ccccc1OCc1cc(C(=O)NCCN2CCCC(O)C2)no1 (configuration not stated)	·	·	28.2µM	–	·	–
O=C(N/N=C/c1cccnc1)c1cc(-c2cccs2)nc2ccccc12	–	–	25.1µM	–	–	–
COC(=O)CC1c2ccccc2C(Cc2ccc3c(c2)OCO3)=C(C)N1C(=O)OC (configuration not stated)	–	–	·	·	–	·
Cc1nc(SCc2nc3ccc(C(F)(F)F)cc3[nH]2)c2oc3ccccc3c2n1	·	·	·	16µM	·	·
COc1ccc(Nc2nnc(-c3cc4c(ccc5ccccc54)oc3=O)s2)cc1	–	·	–	–	·	·
Cc1cc(C(=O)NCC2CCC3(CCN(Cc4ccc(F)cc4)CC3)O2)n(C)n1 (configuration not stated)	·	·	·	–	·	·
OC1(c2cccnc2)CCN(Cc2ccc3c(c2)CN(Cc2cccc(C(F)(F)F)c2)CCO3)CC1	·	·	·	–	·	·
Cc1ccc2cc(C#N)c(NCc3ccco3)nc2c1	–	–	25µM	–	–	–
O=C(NCCCn1ccnc1)c1ccccc1NS(=O)(=O)c1ccc(F)c(F)c1	–	–	–	–	–	–
Fc1ccc(-c2cc(C(F)(F)F)nc(NCc3cccs3)n2)cc1	–	–	32µM	?	–	–
CS(=O)(=O)N1CCN(c2ccccc2NC(=O)c2ccc(-c3ccc(Br)cc3)o2)CC1	–	–	31.6µM	–	–	–
CCOc1ccc(-n2c(-c3ccc(Br)cc3)c[n+]3c2CCCCC3)cc1	–	–	·	?	?	–
Cc1cc(C)nc(SCc2ccc(C(=O)NNC(=O)Nc3cccc(Cl)c3)cc2)n1	–	–	35µM	–	–	–
N#Cc1c(-c2cccs2)cc(-c2cccnc2)nc1N	–	–	?	–	–	–
SMILES	Epigenetic derep	Menin MLL FP FL	ClpP mod	PINK1 modulator	Menin-MLL TR inh	CXXC DNA block
CCCCCCNc1ccc(/C=C/c2ccnc3ccccc23)cc1	·	·	–	–	·	·
CC(C)CN(C(=O)CCC(=O)OCC(=O)N(C)c1ccccc1)c1c(N)n(CC(C)C)c(=O)[nH]c1=O	·	·	28.2µM	–	·	·
CCCCNC(=O)c1c(O)c2cccc3c2n(c1=O)CCC3	–	–	11.2µM	–	–	–
O=S(=O)(c1ccc(Cl)cc1)c1nc(-c2ccccc2Br)oc1NCc1ccccc1	–	·	20µM	–	·	·
Cc1ccc(CNC(=O)c2ccc(Cn3c(SCc4ccc(F)cc4)nc4cccnc43)cc2)o1	–	·	28µM	–	·	·
Cc1ccc(C2Nc3ccccc3C(=O)N2Cc2ccco2)cc1 (configuration not stated)	–	–	25.1µM	–	–	–
COc1cc2nc(N3CCCC(O)C3)c(CNCc3ccccc3F)cc2c(OC)c1OC (configuration not stated)	·	·	·	–	·	·

Screening data: PubChem BioAssay, National Center for Advancing Translational Sciences (NCATS)
